# In all, about 39,000 sequences were measured (“fluorescence intensity (a.u.)”: median about 4,300, highest 2% from about 39,000 on). Shown is part of a subset that was picked to be rich in the highest values.
# Biological target: T1, OsSMF1 (Oryza sativa, UniProt Q6ZLB0 1-436)
# T1 sequence: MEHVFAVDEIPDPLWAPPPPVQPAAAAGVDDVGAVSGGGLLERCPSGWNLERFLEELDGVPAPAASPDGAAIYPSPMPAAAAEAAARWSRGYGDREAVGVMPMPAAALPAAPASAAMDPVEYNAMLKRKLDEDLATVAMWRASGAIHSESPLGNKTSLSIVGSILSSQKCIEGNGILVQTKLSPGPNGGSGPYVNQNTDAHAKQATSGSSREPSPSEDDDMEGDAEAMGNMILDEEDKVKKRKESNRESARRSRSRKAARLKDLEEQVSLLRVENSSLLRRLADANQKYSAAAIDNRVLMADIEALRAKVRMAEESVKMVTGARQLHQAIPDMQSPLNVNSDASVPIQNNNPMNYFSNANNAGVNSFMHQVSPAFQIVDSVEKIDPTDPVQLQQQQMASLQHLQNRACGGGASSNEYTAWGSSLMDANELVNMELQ
# Test: protein-binding microarray (RPBM); PBS, 2% BSA, 51.3 ng/ul salmon testes DNA, 50 uM zinc acetate, 200 nM TF, 25 C, 1 h; high values mean tight binding
# Conditions: protein: recombinant; tags: N-terminal polyhistidine and DsRed monomer fusion (pET32a); chain copies: 2; label: CyDye5-dUTP incorporated in the synthesized complementary strand; 3' TTTTT single-stranded linker to array surface; dsDNA, one strand shown
# How it was run: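 Binding signal is defined as the fluorescence intensity of each feature in arbitrary units, read on an Axon 4000B scanner. Transcription factors with N-terminal polyhistidine and DsRed fusions came from E. coli BL21-CodonPlus and were purified on Ni–NTA. They were incubated at 200 nM for 1 h at 25 °C on a custom Agilent array that had been made double-stranded with Cy5-dUTP, with 50 µM zinc acetate present, and the array was washed.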
row,Sequence,binding signal
1,TTTTGCACACATGTATCATGCTGACGTCAGCATGACGTGGCGGAGTCACCTAGTGCAG,61200 fluorescence intensity (a.u.)
2,CTCCTCCTCCGGCCACGTCGACGTCGCACCAACCGCCGCCCGGAGTCACCTAGTGCAG,14700 fluorescence intensity (a.u.)
3,GATATATCCACATCAGCGTGCATACAAGTGTGTCAAAGCTCGGAGTCACCTAGTGCAG,8160 fluorescence intensity (a.u.)
4,GGAGGAGTGGTCGCCGGGGATCATCGCGCGGCGTCACCGGCGGAGTCACCTAGTGCAG,3570 fluorescence intensity (a.u.)
5,CTTGCCTCCGCCCATAAATACCACCCGCATTGGCGTTCAGCGGAGTCACCTAGTGCAG,50900 fluorescence intensity (a.u.)
6,ATACATAGCCATATATAAAATTAATGTGATAACATATTCTCGGAGTCACCTAGTGCAG,3660 fluorescence intensity (a.u.)
7,GAGATGGGAGGAGAGCTAGCTAGCCGCCGAGGCTGAGCTCCGGAGTCACCTAGTGCAG,40600 fluorescence intensity (a.u.)
8,CTCAAAGCATTATAAAACTTGCTGGCTTTGTCCCCTTCATCGGAGTCACCTAGTGCAG,3250 fluorescence intensity (a.u.)
9,CTCTGCACAATTGCACCAACCCCAAAGCTTGGCTAAGCTCCGGAGTCACCTAGTGCAG,51000 fluorescence intensity (a.u.)
10,TATTGATTGATTGGTTAGTACTACAGTACTGTAGGAGTGGCGGAGTCACCTAGTGCAG,29800 fluorescence intensity (a.u.)
11,TCGTCGACTACGTGTTGGTGTTTCATGCCGCCAAGTCGACCGGAGTCACCTAGTGCAG,5250 fluorescence intensity (a.u.)
12,CCCTGCTCTGCCACGCCCGCCACCGTCTGCCGGCCTCTACCGGAGTCACCTAGTGCAG,4730 fluorescence intensity (a.u.)
13,TAGGATGCCACGTCATCTCTCCCTTCCCCTCTCTCTCTCCCGGAGTCACCTAGTGCAG,27000 fluorescence intensity (a.u.)
14,TTTAATTGTTCTGCGATTACGGTAGAAATAGATCGGGCTTCGGAGTCACCTAGTGCAG,3210 fluorescence intensity (a.u.)
15,TCAATGATATTTATGTGTGTGACATGTATGTCGAGTTCGTCGGAGTCACCTAGTGCAG,4360 fluorescence intensity (a.u.)
16,GCTGAGCAGGAGAGGGGCGCCGATCTCCATCCGGCGAGCACGGAGTCACCTAGTGCAG,5450 fluorescence intensity (a.u.)
17,AAAGGACGGACAGTTTCCTGCGCAAATTCCACGTTCCACCCGGAGTCACCTAGTGCAG,3460 fluorescence intensity (a.u.)
18,TATGAAACCTGAAAACAACTTAACACGGGTGTCCTTCGTCCGGAGTCACCTAGTGCAG,17500 fluorescence intensity (a.u.)
19,ATCTCTAAACACCAAATTTGACACCGATCCACGTGCACACCGGAGTCACCTAGTGCAG,7210 fluorescence intensity (a.u.)
20,CAATTCTACAATATGCCACTGAGTTTACCAAGTTATACAACGGAGTCACCTAGTGCAG,4020 fluorescence intensity (a.u.)
21,GGAGAGCTCCGGGAAGACGCGCGCTGACGCGGCCTCCCTGCGGAGTCACCTAGTGCAG,8860 fluorescence intensity (a.u.)
22,AGTTTCCGAGAGCGAGCGAGAGAGAGAGAGAGAGAGAGAGCGGAGTCACCTAGTGCAG,3220 fluorescence intensity (a.u.)
23,TTCAAGTCCAACCTCGGCCACATGCTCCGCCTCCGCCTCGCGGAGTCACCTAGTGCAG,3780 fluorescence intensity (a.u.)

row,Sequence,binding signal
1,CTAGATTTATTAATATCGATATGAATGTGGAAAATGCTAGCGGAGTCACCTAGTGCAG,18100 fluorescence intensity (a.u.)
2,GACGGCGCGGTCGACCCACCGTCTGCCACGTCAGCTTGCCCGGAGTCACCTAGTGCAG,50100 fluorescence intensity (a.u.)
3,CACCCTTAAATCATATATGTGGTTTTAATATTTGGGGATGCGGAGTCACCTAGTGCAG,33200 fluorescence intensity (a.u.)
4,CAACAAATTTAAATTTATAGACGTCACCATACTGAAGGCGCGGAGTCACCTAGTGCAG,5460 fluorescence intensity (a.u.)
5,CATTTTCCAGGCCAAGCCAGCTCACATCACCAGAGCAACACGGAGTCACCTAGTGCAG,3720 fluorescence intensity (a.u.)
6,TGGAGAGGGAACCAACAACAAACAACCAGCTGCCTCGCCGCGGAGTCACCTAGTGCAG,47200 fluorescence intensity (a.u.)
7,CAATCCCCTAGCCTCGCCACCCGCCACGTGTCGTCCCGCGCGGAGTCACCTAGTGCAG,13500 fluorescence intensity (a.u.)
8,CCACGCGTCGTCGACGTACTGCGCGATGACGGCGGACTCGCGGAGTCACCTAGTGCAG,4700 fluorescence intensity (a.u.)
9,CTCTCTCCTCGTCTTCCTCGCGCTGACTCTTCTCCTCCTCCGGAGTCACCTAGTGCAG,3180 fluorescence intensity (a.u.)
10,TCGGGTGAGCGAGTGAGTGGGCGAGGAGGCGCGGCGGCGGCGGAGTCACCTAGTGCAG,3800 fluorescence intensity (a.u.)
11,CTTTTGCTCACATGGCGTGCCACCGTGGCGTGCCCGCATGCGGAGTCACCTAGTGCAG,16200 fluorescence intensity (a.u.)
12,CCGTTGAATGTGCCAGACAAACTGAGTGTAATTTAATATTCGGAGTCACCTAGTGCAG,65100 fluorescence intensity (a.u.)
13,CCAAAATCAGATATCTTAGGATTCATATCGATGTCCAACACGGAGTCACCTAGTGCAG,19200 fluorescence intensity (a.u.)
14,GTTAAATTGCCACGTAAGCACCACGTCATACCACGTCAGACGGAGTCACCTAGTGCAG,51500 fluorescence intensity (a.u.)
15,TTTGACATAGATGTGTTCCTCTAATGACATAGATGTGTTCCGGAGTCACCTAGTGCAG,3230 fluorescence intensity (a.u.)
16,AGGGCTATCTGCTATCTCATCTTGTATGACAAAGATTGATCGGAGTCACCTAGTGCAG,65500 fluorescence intensity (a.u.)
17,TTGAAACGTAACACTTGATATATGTATACATTATCCAACCCGGAGTCACCTAGTGCAG,3150 fluorescence intensity (a.u.)
18,CGGCATTGACCTGGTCTTTGTTCCACGTGGCGCTTAGGTGCGGAGTCACCTAGTGCAG,8840 fluorescence intensity (a.u.)
19,TTTTACATGATTGGATGACAAAGCCTATTTCGTTTTGTTGCGGAGTCACCTAGTGCAG,5400 fluorescence intensity (a.u.)
20,TTAGTTTTATATAAAATGTGTCACATGATAATAGTAGTACCGGAGTCACCTAGTGCAG,3870 fluorescence intensity (a.u.)
21,CTTTTCCCCGACTAAACACACCCATACTGTCAAAAGGTAACGGAGTCACCTAGTGCAG,26800 fluorescence intensity (a.u.)
22,CTAATATGGATAGATTGAAACATCAAGGACTAAACTGAGCCGGAGTCACCTAGTGCAG,3460 fluorescence intensity (a.u.)
23,CTCCGCAGTCGTAGGCCCACGCGAACCATTCCGTGTGCAACGGAGTCACCTAGTGCAG,52000 fluorescence intensity (a.u.)

# Reference: PMC7819943, “Rice protein-binding microarrays: a tool to detect cis-acting elements near promoter regions in rice”
